About 83,000 compounds went through this panel and 20% of them were active in at least one assay; those are over-represented in the sample as a whole.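 Note: values are percent growth. 100 is the growth of untreated cells, values between 100 and 0 indicate rising inhibition; between -100 and 0 indicates cell death.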 Activity calls are given as the source filed them. How the source made its calls: active means growth percent below 10; inactive means the rest.

This test concerns UACC-257 melanoma. The test can be described thus: NCI-60 one-dose screen, 48 h (100 = growth as untreated, 0 = no growth, -100 = all killed). To be noted: 10 µM.
Consider `COc1ccc(C2c3sc4ccc(C)cc4c3Oc3nc(N)nc(N)c32)cc1` (centres undefined), for which the growth is 94.9% (inactive). As for `Cc1cc(N=C2NC(=O)S/C2=C\c2ccc(F)cc2)n[nH]1`, the growth is 19.6% (inactive). The figure for `Cn1cc(-c2nnc(N)nc2-c2c[nH]c3ccccc23)c2cc(Br)cnc21` is 73% (inactive). The same measure for `O=C(CC(=O)Nc1ccc(Oc2ncnc3scc(Nc4n[nH]c(=S)s4)c23)cc1)Nc1ccc(Cl)cc1`: 104% (inactive). The figure for `O=C1NC2C=CC=CC2/C1=C1/SC(=S)N(C2CC(=O)N(c3ccc(Br)cc3)C2=O)C1=O` (centres undefined) is 95.9% (inactive). Take `CC1(C)CC(=O)C2=C(C1)N(Cc1ccc(C(=O)O)cc1)C1=C(C(=O)CC(C)(C)C1)C2c1ccc(Cl)cc1`: the growth is 101% (inactive).

Take `Cc1ccc2c(c1)C(=O)/C(=C/c1ccc([N+](=O)[O-])cc1)S2`: the growth was 101% (inactive). The figure for `O=C(Nc1ccc(OCc2ccc(Cl)cc2)cc1)Nc1ccc(Cl)c(C(F)(F)F)c1` is -6.05% (active). The figure for `Cn1cc(-c2nc(N)nnc2-c2c[nH]c3ccccc23)c2cc(Br)cnc21` is 46% (inactive); for `O=C(CSc1nc2ccccc2c(=O)n1-c1ccc(Cl)cc1)Nc1ccc(-c2nc3ccccc3[nH]2)cc1` it is 13.3% (inactive).

As to `Cc1ccc2c(c1)C(=O)/C(=C/c1c[nH]c3ccccc13)S2`, the growth was 72.4% (inactive). The figure for `COc1cccc(O)c1/C=C1\SCc2cc3c(OC)cccc3[o+]c21` is 103% (inactive). The same measure for `COc1cc(C2CC(c3ccc(Oc4ccc(Cl)cc4)cc3)=NN2c2nc(-c3ccc(Cl)cc3)c(C#N)c(N3CCOCC3)n2)cc(OC)c1OC` (centres undefined): 101% (inactive); for `O=C(Nc1ccc(OCC(=O)c2ccc(Cl)cc2)cc1)Nc1ccc(Cl)c(C(F)(F)F)c1`: 19.8% (inactive); for `Cc1ccc2sc3c(c2c1)Oc1nc[nH]c(=O)c1C3c1cccc(F)c1` (centres undefined): 101% (inactive). The same measure for `Cc1cc(N=C2NC(=O)/C(=C/c3cc(C(C)(C)C)c(O)c(C(C)(C)C)c3)S2)n[nH]1`: 4.76% (active). With `COc1ccc(C2c3sc4ccc(C)cc4c3Oc3nc[nH]c(=O)c32)cc1` (centres undefined), the growth is 88.2% (inactive). The figure for `COc1cccc(C(=O)CSc2nc(-c3ccc(OCc4ccccc4)c(OC)c3)c(C#N)c(=O)[nH]2)c1` is 94% (inactive). For `Cc1ccc(COc2ccc(NC(=O)Nc3ccc(Cl)c(C(F)(F)F)c3)cc2)cc1`, the growth was 76.1% (inactive). The figure for `CC(C)(C)c1cc(/C=C2\S/C(=N/c3ncn[nH]3)NC2=O)cc(C(C)(C)C)c1O` is 17.5% (inactive); for `Cn1cc(/C=C(/SS/C(=C/c2cn(C)c3cccc(C(=O)O)c23)C(=O)O)C(=O)O)c2c(C(=O)O)cccc21` it is 104% (inactive); for `COc1ccc(C(=O)COc2ccc(NC(=O)Nc3ccccc3)cc2)cc1` it is 93.8% (inactive). The same measure for `CCn1c(SCC(=O)Nc2ccc(-c3nc4ccccc4[nH]3)cc2)nc2ccccc2c1=O`: -84.6% (active). The figure for `O=C(Nc1ccc(OCc2ccc(F)cc2)cc1)Nc1ccc(Cl)c(C(F)(F)F)c1` is -1.33% (active). For `O=C(CC(=O)Nc1ccc(Oc2ncnc3scc(Nc4n[nH]c(=S)s4)c23)cc1)Nc1ccc(Br)cc1`, the growth is 104% (inactive).

Turning to `COc1ccc(C(=O)COc2ccc(NC(=O)Nc3ccc(Cl)c(C(F)(F)F)c3)cc2)cc1`, the growth is 11.8% (inactive).

Take `O=C(Nc1ccc(Oc2ncnc3scc(Nc4n[nH]c(=S)s4)c23)cc1)C1(C(=O)Nc2cccc(C(F)(F)F)c2)CC1`: the growth is 110% (inactive). The figure for `O=C1NC(=S)S/C1=C\c1cn(-c2ccccc2)nc1-c1ccc([N+](=O)[O-])cc1` is -10.5% (active); for `O=C(CSc1nc2ccccc2c(=O)n1-c1ccc(Cl)cc1)Nc1ccc(-c2nc3ccc([N+](=O)[O-])cc3[nH]2)cc1` it is 36% (inactive).
